Here are results for five compounds from PubChem BioAssay AID677 (Vanderbilt High Throughput Screening Facility, 2007).

Hit rate of the full screen: of about 1,700 compounds, about 720 (42%) were called active. So high a share suggests a set chosen from earlier hits. Only a sample is shown. A number with no mark means an inactive call.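 Rule for the calls: active = calcium response below the same-plate mean of wells given acetylcholine alone at its 80%-effect dose, minus 3 SD; inactive = the rest.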

Muscarinic acetylcholine receptor M1 (Rattus norvegicus), sequence (P08482 whole entry, looked up): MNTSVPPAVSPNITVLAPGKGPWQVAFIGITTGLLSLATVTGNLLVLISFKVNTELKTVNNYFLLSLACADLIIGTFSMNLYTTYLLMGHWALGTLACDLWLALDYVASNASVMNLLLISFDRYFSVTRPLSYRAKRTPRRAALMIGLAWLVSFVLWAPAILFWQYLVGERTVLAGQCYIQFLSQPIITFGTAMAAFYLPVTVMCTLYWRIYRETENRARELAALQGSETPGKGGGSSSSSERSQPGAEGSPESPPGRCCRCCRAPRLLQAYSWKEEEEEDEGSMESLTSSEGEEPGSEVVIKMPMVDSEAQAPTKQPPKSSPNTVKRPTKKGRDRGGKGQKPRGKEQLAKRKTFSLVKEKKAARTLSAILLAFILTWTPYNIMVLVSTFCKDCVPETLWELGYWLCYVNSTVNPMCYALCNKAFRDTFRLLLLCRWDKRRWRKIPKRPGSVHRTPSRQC

The assay concerns the target Muscarinic acetylcholine receptor M1 (Rattus norvegicus) (UniProt P08482). In words: blockers of ACh-evoked M1 calcium signal – CHO cells, Fluo-4 calcium, duplicate, confirmation (AID 677).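 Note: raw fluorescence intensity difference in arbitrary instrument units and not normalized.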 Conditions: ACh EC80 antagonism, at 10 µM, stronger effect = lower value.
As for `CC[N+]1(C)CCCC(OC(=O)C(O)(c2ccccc2)c2ccccc2)C1` (stereo not given), the calcium response (max-min fluorescence) was 17.5 (active). In the case of `Fc1ccc(N2CCN(Cc3ccc4c(c3)OCO4)CC2)cc1`, the calcium response (max-min fluorescence) was 588.

`CCOC(=O)C1SC2(C(F)(F)C(F)F)CC1(O)c1c(c(OC)c3occc3c1OC)O2` (stereo not given): the calcium response (max-min fluorescence) is 516.

As for `COc1ccc(C2NCc3ccc4c(c3-n3cccc32)OCO4)cc1OC` (stereo not given), the calcium response (max-min fluorescence) was 455 (active).

On to `COc1ccc(CN2CCN(c3ccccc3F)CC2)c(OC)c1`, for which the calcium response (max-min fluorescence) is 547.
